Counter-ions that a name gives are not always drawn. Among all 1,300 compounds or so, about 40 (3%) showed activity. The list comes from a sample in which actives are over-represented; it also holds similar structures and randomly drawn compounds. Unmarked numbers belong to inactive results.
System: Plasmodium falciparum NF54/iGP1_RE9H ulg8 stage V gametocytes
Test: gametocyte viability (luciferase signal relative to DMSO control) (% of DMSO control); higher = less gametocytocidal activity, active = 50 or less
Conditions: exposure time: 72 h
Summary of the method: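 Gametocyte viability is reported relative to the average of DMSO vehicle wells on the same plate. The assay used day-12 stage V NF54/iGP1_RE9Hulg8 gametocytes at ~2.5% gametocytemia and 3% hematocrit, in 0.5% Albumax II medium, added to 96-well plates of compounds spotted in nanolitre volumes for final 10 µM or 1 µM, one well each. After 72 h at 37 °C, 90 µl was mixed with 10 µl D-luciferin (30 mg/ml), and luminescence was recorded with an IVIS Lumina II.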

Row | SMILES | gametocyte viability (concentration: 1 µM) | gametocyte viability (concentration: 10 µM)
1 | CCOC(=O)O[C@]1(C(=O)COC(=O)CC)CC[C@H]2[C@@H]3CCC4=CC(=O)C=C[C@]4(C)[C@H]3[C@@H](O)C[C@@]21C [Prednicarbate] | 91.7 | 90.6
2 | NC(=O)C(c1ccccc1)(c1ccccc1)[C@@H]1CCN(CCc2ccc3c(c2)CCO3)C1 [Darifenacin hydrobromide] | 81.7 | 84.2
3 | CN(C)CCc1c[nH]c2ccc(Cn3cncn3)cc12 [Rizatriptan benzoate] | 84.2 | 84
4 | OC(Cn1cncn1)(Cn1cncn1)c1ccc(F)cc1F [Fluconazole] | 83.4 | 86.9
5 | CN1CCN(CC(=O)N2c3ccccc3C(=O)Nc3cccnc32)CC1 [Pirenzepine dihydrochloride] | 86.5 | 83.3
6 | CCCOc1ccc(C(=O)OCCN(CC)CC)cc1N [Proparacaine hydrochloride] | 98.5 | 105
7 | CCN(CCO)CCCC(C)Nc1ccnc2cc(Cl)ccc12 (stereo not drawn) [Hydroxychloroquine sulfate] | 83.3 | 80.8
8 | CCCCC(=O)N(Cc1ccc(-c2ccccc2-c2nnn[nH]2)cc1)[C@H](C(=O)O)C(C)C [Valsartan] | 81.5 | 81
9 | Cc1ncc(C[n+]2csc(CCO)c2C)c(N)n1 [Thiamine hydrochloride] | 94 | 89.4
10 | CCN(CC)CCCC(C)Nc1c2ccc(Cl)cc2nc2ccc(OC)cc12 (stereo not drawn) [Quinacrine dihydrochloride dihydrate] | 113 | 44.5 (active)
11 | S=c1[nH]cnc2nc[nH]c12 [Mercaptopurine] | 82.1 | 84.9
12 | CC(C)Nc1cccnc1N1CCN(C(=O)c2cc3cc(NS(C)(=O)=O)ccc3[nH]2)CC1 [Delavirdine] | 92.5 | 95.8
13 | CC[N+](CC)(CC)CCC(O)(c1ccccc1)C1CCCCC1 (stereo not drawn) [Tridihexethyl chloride] | 95.7 | 100
14 | Cc1c(-c2ccccc2)oc2c(C(=O)OCCN3CCCCC3)cccc2c1=O [Flavoxate hydrochloride] | 92 | 87
15 | CC1(O)CCOC(=O)C1 (stereo not drawn) [Mevalonic-D, L acid lactone] | 86.7 | 93.8
16 | CN1CCC(=C2c3ccccc3CC(=O)c3sccc32)CC1 [Ketotifen fumarate] | 79.5 | 84.2
17 | CN(C)CCOC1=Cc2ccccc2Sc2ccc(Cl)cc21 [Zotepine] | 91.1 | 86
18 | CCSc1ccc2c(c1)N(CCCN1CCN(C)CC1)c1ccccc1S2 [Thiethylperazine dimalate] | 83.3 | 32.4 (active)
19 | Cc1cccn2c(=O)c(-c3nnn[nH]3)cnc12 [Pemirolast potassium] | 80.6 | 84.7
20 | Cc1cc(C(C)(C)C)c(O)c(C)c1CC1=NCCN1 [Oxymetazoline hydrochloride] | 89.6 | 90.7

Row | SMILES | gametocyte viability (concentration: 1 µM) | gametocyte viability (concentration: 10 µM)
21 | Cc1cc(C(C)(C)CC(C)(C)C)ccc1OCCOCC[N+](C)(C)Cc1ccccc1 [Methyl benzethonium chloride] | 88.6 | 6.6 (active)
22 | C[N+]1(C)CCC(=C(c2ccccc2)c2ccccc2)CC1 [Diphemanil methylsulfate] | 87 | 83
23 | O=C(O)[C@H]1/C(=C/CO)O[C@@H]2CC(=O)N21 [Potassium clavulanate] | 91.1 | 87.4
24 | Nc1nc(CC(=O)Nc2ccc(CCNC[C@H](O)c3ccccc3)cc2)cs1 [Mirabegron] | 91.9 | 90.8
25 | Cc1cc(N)c2ccccc2[n+]1CCCCCCCCCC[n+]1c(C)cc(N)c2ccccc21 [Dequalinium dichloride] | 83.5 | 36.1 (active)
26 | CC(=O)OCC(=O)[C@@]12N=C(C)O[C@@H]1C[C@H]1[C@@H]3CCC4=CC(=O)C=C[C@]4(C)[C@H]3[C@@H](O)C[C@@]12C [Deflazacort] | 95.7 | 104
27 | N#Cc1cc(NC(=O)C(=O)O)c(Cl)c(NC(=O)C(=O)O)c1 [Lodoxamide] | 91.8 | 102
28 | C[N+](C)(CCOc1ccccc1)Cc1ccccc1.O=C([O-])c1cc2ccccc2cc1O [Bephenium hydroxynaphthoate] | 87.3 | 89.9
29 | CN(C)CCOC(C)(c1ccccc1)c1ccccn1 (stereo not drawn) [Doxylamine succinate] | 87.8 | 87.7
30 | NC1CCN(c2nc3c(cc2F)c(=O)c(C(=O)O)cn3-c2ccc(F)cc2F)C1 (stereo not drawn) [Tosufloxacin hydrochloride] | 78.5 | 86.9
31 | CCN(CC)CCOc1ccc(C(=C(Cl)c2ccccc2)c2ccccc2)cc1 [Clomiphene citrate (Z,E)] | 82.4 | 95.2
32 | C=CC(N)CCC(=O)O (stereo not drawn) [Vigabatrin] | 84.9 | 90.6
33 | CC(=O)Oc1cc(C(F)(F)F)ccc1C(=O)O [Triflusal] | 82.3 | 87.1
34 | COc1cc(N)c(Cl)cc1C(=O)NC1CCN(CCCOc2ccc(F)cc2)CC1OC (stereo not drawn) [Cisapride] | 95.9 | 96.7
35 | O=C1C(=O)c2ccccc2C(O)=C1C1CCC(c2ccc(Cl)cc2)CC1 (stereo not drawn) [Atovaquone] | 91.4 | 99.6
36 | O=c1[nH]c(=O)n(C2CCCO2)cc1F (stereo not drawn) [Tegafur] | 82.6 | 82.6
37 | CC(=O)O[C@H]1C[C@@H]2CC[C@@H]3[C@H](CC[C@@]4(C)[C@H]3C[C@H]([N+]3(C)CCCCC3)[C@@H]4OC(C)=O)[C@@]2(C)C[C@@H]1N1CCCCC1 [Vecuronium bromide] | 85.2 | 93.1
38 | CC(C)(C)CC(C)(C)c1ccc(OCCOCC[N+](C)(C)Cc2ccccc2)cc1 [Benzethonium chloride] | 82.1 | 9.32 (active)
39 | Fc1ccc(C(c2ccc(F)cc2)N2CCN(C/C=C/c3ccccc3)CC2)cc1 [Flunarizine dihydrochloride] | 81.5 | 95.1
40 | CCCCC1C(=O)N(c2ccccc2)N(c2ccccc2)C1=O [Phenylbutazone] | 91 | 85.4

Row | SMILES | gametocyte viability (concentration: 1 µM) | gametocyte viability (concentration: 10 µM)
41 | CC(C(O)c1ccc(O)cc1)N1CCC(Cc2ccccc2)CC1 (stereo not drawn) [Ifenprodil tartrate] | 81.9 | 79.7
42 | Cc1ccc(C)c(OCCCC(C)(C)C(=O)O)c1 [Gemfibrozil] | 86.7 | 88.3
43 | CCCNCC(O)COc1ccccc1C(=O)CCc1ccccc1 (stereo not drawn) [Propafenone hydrochloride] | 81.6 | 75.7
44 | C[C@@H](O[C@H]1OCCN(Cc2n[nH]c(=O)[nH]2)[C@H]1c1ccc(F)cc1)c1cc(C(F)(F)F)cc(C(F)(F)F)c1 [Aprepitant] | 87.7 | 75.4
45 | CC1(C)O[C@@H]2C[C@H]3[C@@H]4C[C@H](F)C5=CC(=O)C=C[C@]5(C)[C@H]4[C@@H](O)C[C@]3(C)[C@]2(C(=O)CO)O1 [Flunisolide] | 87.5 | 88.9
46 | CCCc1nn(C)c2c(=O)[nH]c(-c3cc(S(=O)(=O)N4CCN(C)CC4)ccc3OCC)nc12 [Sildenafil] | 90.3 | 70.6
47 | Cn1c(=O)c2c(ncn2CC2OCCO2)n(C)c1=O [Doxofylline] | 86.6 | 86.7
48 | CC(=O)Nc1c(I)c(C(=O)N[C@H]2C(O)O[C@H](CO)[C@@H](O)[C@@H]2O)c(I)c(N(C)C(C)=O)c1I (stereo partly drawn) [Metrizamide] | 84.7 | 88.9
49 | CCCCC(O)c1ccccc1 (stereo not drawn) [Fenipentol] | 82 | 82.9
50 | CCOC(=O)[C@H](CCc1ccccc1)N[C@@H](C)C(=O)N1CCC[C@H]1C(=O)O [Enalapril maleate] | 81.9 | 86.7
51 | CN1CCN2c3ncccc3Cc3ccccc3C2C1 (stereo not drawn) [Mirtazapine] | 79.6 | 77.4
52 | NC(=O)c1ccc[n+]([C@@H]2O[C@H](COP(=O)([O-])OP(=O)(O)OC[C@H]3O[C@@H](n4cnc5c(N)ncnc54)[C@H](O)[C@@H]3O)[C@@H](O)[C@H]2O)c1 [Nadide] | 85.3 | 79.3
53 | CC1c2cccc(O)c2C(O)=C2C(=O)C3(O)C(O)=C(C(N)=O)C(=O)C(N(C)C)C3C(O)C21 (stereo not drawn) [Doxycycline hydrochloride] | 94.5 | 92.2
54 | COc1cccc2c1C(=O)c1c(O)c3c(c(O)c1C2=O)C[C@@](O)(C(=O)CO)C[C@@H]3O[C@H]1C[C@H](N)[C@H](O)[C@H](C)O1 [Doxorubicin hydrochloride] | 64.5 | 19 (active)
55 | Nc1c2c(nc3ccccc13)CCCC2O (racemic) [Hydroxytacrine maleate (R,S)] | 101 | 93.6
56 | Cc1c(C)c2c(c(C)c1O)CCC(C)(C(=O)O)O2 (stereo not drawn) [Trolox] | 88.2 | 87.5
57 | CCCc1cc(C(N)=S)ccn1 [Prothionamide] | 93.7 | 95.2
58 | NNC(=O)c1ccncc1 [Isoniazid] | 80.8 | 83.4
59 | CCCc1nc(C)c2c(=O)nc(-c3cc(S(=O)(=O)N4CCN(CC)CC4)ccc3OCC)[nH]n12 [Vardenafil] | 70.1 | 43.9 (active)
